Results from PubChem BioAssay (NCATS).
Records with an inconclusive call do not appear. Calls of active or inactive are those of the source. Unless noted, the call rests on the fitted dose curve; in most records, active means well fitted curve in the direction sought with a large enough effect; inconclusive means small, poorly fitted or top-dose-only effect, or another doubt; inactive means no such curve, though single readings can be large; an effect the other way counts as inactive or inconclusive.

Key:
[1] = Cell Viability - BJ (AID 421; calls by dose curve;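 further: potency means the concentration at half of the fitted maximal effect; cells exposed to compound for 40 hours at 37 °C before readout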); settings: BJ fibroblast viability, qHTS
Method in brief: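 Cytotoxicity as drop in intracellular ATP (CellTiter-Glo, 20 min RT) after 40 hr compound exposure of BJ fibroblasts at 37 °C. Titrations scaled between DMSO and 100 uM tamoxifen, Hill-fitted for AC50.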

[2] = Cell Viability - Jurkat (AID 426;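 active means dose-dependent loss of cell ATP signal giving a full or clear fitted curve, ranked by lower potency value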;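 further: potency means the concentration at half of the fitted maximal effect; cells exposed to compound for 40 hours at 37 °C before ATP read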); settings: qHTS
Method in brief: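 Cytotoxicity was scored as loss of cellular ATP, measured by luciferase-based luminescence, in Jurkat clone E6-1 cells after 40 h compound treatment; tamoxifen and doxorubicin served as positive controls.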

[3] = Cell Viability - Hek293 (AID 427;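 active means compounds whose dose-response curve shows a full or clear partial loss of cell viability, called from curve shape rather than a numeric limit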;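 further: potency means the concentration at half of the fitted maximal effect; cells exposed to compound for 40 hours at 37 °C before reading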); settings: qHTS
Method in brief: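 Luminescent ATP content (CellTiter-Glo, 20 min at room temperature) was measured after a 40 hr, 37 °C compound exposure of HEK293 cells. AC50 values came from Hill-equation fits of qHTS concentration-response data normalized to DMSO and 100 uM tamoxifen.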

[4] = Cell Viability - HepG2 (AID 433; calls by dose curve;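 further: potency means the concentration at half of the fitted maximal effect; cells exposed to compound for 40 hours; potency for ATP loss meaning cytotoxicity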); settings: qHTS
Method in brief: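 Cytotoxicity read as ATP loss (CellTiter-Glo luminescence) after 40 hr compound exposure of HepG2, 1500 cells/well, 37 °C. AC50 by Hill equation; 0% set by DMSO, 100% inhibition by 100 uM tamoxifen.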

[5] = Cell Viability - MRC5 (AID 434; calls by dose curve;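 further: potency means the concentration at half of the fitted maximal effect; cells exposed to compound for 40 hours at 37 °C; potency reflects cytotoxicity seen as loss of intracellular ATP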); settings: MRC5 lung fibroblast viability, qHTS
Method in brief: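 ATP luminescence read-out (CellTiter-Glo, 20 min RT) after 40 hr, 37 °C compound exposure of 1500 MRC5 cells/well. Data normalized to DMSO (basal) and 100 uM tamoxifen (100% inhibition); AC50 from standard Hill equation.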

[6] = Cell Viability - SK-N-SH (AID 435; calls by dose curve; further: potency means the concentration at half of the fitted maximal effect); settings: SK-N-SH neuroblastoma cell viability qHTS
Method in brief: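 qHTS cytotoxicity: CellTiter-Glo ATP luminescence after 40 h compound exposure of human neuroblastoma SK-N-SH cells at 37 °C. AC50 derived by Hill-equation fitting, with DMSO as basal and 100 uM tamoxifen as full inhibition.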

[7] = Cell Viability - N2a (AID 540); settings: N2a mouse neuroblastoma cell viability; at 92.2 µM (top of the series);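 further: plate controls were DMSO alone for no effect and tamoxifen control for full effect; nearly all actives have a fitted effect of over 45% in size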
Method in brief: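 In this qHTS cytotoxicity screen, ATP-dependent luciferase luminescence reports viable N2a cells after a 40 hr compound exposure in complete culture medium. Potencies are AC50 values from standard Hill equation fits.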

[8] = Cell Viability - NIH 3T3 (AID 541); settings: NIH 3T3 cell viability, qHTS; activity change, negative = cytotoxicity: at 92.2 µM (top of the series);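 further: cells exposed to compound for 40 hours; plate controls were DMSO alone for no effect and tamoxifen positive control for full effect; nearly all actives have a fitted effect of over 25% in size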
Method in brief: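 In this cytotoxicity screen, acute toxicity is scored as an ATP drop measured by CellTiter-Glo in NIH 3T3 fibroblasts following a 40 hr, 37 °C incubation with compound.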

[9] = Cell Viability - HUV-EC-C (AID 542);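 further: cells exposed to compound for 40 hours; on the % scale 0 is the no-effect control and ±100 the full control effect; nearly all actives have a fitted effect of over 35% in size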
Method in brief: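 Concentration-dependent ATP loss in HUV-EC-C cells is the measure. Exposure lasts 40 hr at 37 °C; luminescence follows CellTiter-Glo addition, and Hill fits give AC50.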

[10] = Cell Viability - H-4-II-E (AID 543);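 further: cells exposed to compound for 40 hours; on the % scale 0 is the no-effect control and ±100 the full control effect; nearly all actives have a fitted effect of over 35% in size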
Method in brief: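 AC50 from Hill-modelled qHTS concentration-response curves. H-4-II-E rat hepatoma cells in complete medium, 40 hr exposure at 37 °C, viability by CellTiter-Glo ATP luminescence.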

[11] = Cell Viability - SH-SY5Y (AID 544); settings: SH-SY5Y neuroblastoma cell viability; viability change, negative = cytotoxic: at 92.2 µM (top of the series);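 further: cells exposed to compound for 40 hours; 0% = DMSO alone and -100% = 100 µM tamoxifen; nearly all actives have a fitted effect of over 55% in size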
Method in brief: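 Quantitative HTS in SH-SY5Y neuroblastoma cells, 40 hr treatment at 37 °C, ATP content by luciferase luminescence; AC50 from Hill fits.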

[12] = Cell Viability - Renal Proximal Tubule (AID 545); settings: renal proximal tubule cells viability; at 91.7 µM (top of the series), primary cells of rat origin unless noted;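 further: cells exposed to compound for 40 hours; 0% = DMSO only and -100% = 100 µM tamoxifen; nearly all actives have a fitted effect of over 40% in size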
Method in brief: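 Viability taken as intracellular ATP (CellTiter-Glo luminescence) after 40 hr, 37 °C compound treatment of primary proximal tubule cells from rat kidney, 1000 cells/well; Hill-equation fits of qHTS concentration-response data gave AC50.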

[13] = Cell Viability - Mesenchymal (AID 546);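 further: cells exposed to compound for 40 hours before reading; 0% = DMSO only and -100% = 100 µM tamoxifen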
Method in brief: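 Human renal mesenchymal cells (glomerulus-derived), 1000 cells/well, 5 hr 37 °C pre-incubation; compound 40 hr, 37 °C; CellTiter-Glo, 20 min RT; luminescence; AC50 via Hill equation.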

[14] = Cellular Toxicity (caspase-3) HepG2 (AID 654);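 further: cells exposed to compound for 16 hours before reading; 0% = DMSO alone and 100% = caspase signal from 100 µM tamoxifen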
Method in brief: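 Concentration-response AC50 values reflect caspase-3/7 induction in HepG2 cells after 16 hours of compound exposure, quantified by luminescence from liberated aminoluciferin and referenced to 100 uM tamoxifen as full stimulation.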

[15] = Cellular Toxicity (caspase-3) HUV-EC-C (AID 656);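 further: 0% = DMSO basal and 100% = 100 µM tamoxifen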
Method in brief: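 Luminescent Caspase-Glo 3/7 readout after 16 h, 37 °C compound exposure of HUV-EC-C endothelial cells, 1000 per well, complete medium. AC50 derived by Hill fitting, with DMSO as baseline and 100 uM tamoxifen as full activation.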

[16] = Cellular Toxicity (caspase-3) SHSY5Y (AID 657)
Method in brief: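 Luminescent Caspase-Glo 3/7 read-out, 1 hr room temperature, follows 16 hours of compound treatment of SH-SY5Y cells at 37 °C. Normalization: DMSO basal, 10 uM staurosporine as 100%; AC50 values from Hill-equation concentration-response fits.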

[17] = Cellular Toxicity (caspase-3) BJ (AID 658);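 further: 0% = DMSO basal and 100% = 10 µM staurosporine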
Method in brief: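 qHTS, BJ fibroblasts, 1000 cells/well; 5 hr preincubation, 16 hr compound, 37 °C; Caspase-Glo 3/7 reagent, 1 hr RT; luminescence. DMSO = 0%, 10 uM staurosporine = 100%. Hill-equation AC50.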

[18] = Cellular Toxicity (caspase-3) MRC-5 (AID 659);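 further: 0% = DMSO basal and 100% = 10 µM staurosporine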
Method in brief: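 MRC-5 fibroblasts, 1500/well; 16 h cpd, 37 °C; Caspase-Glo 3/7, 1 h RT; lumi read. Norm: DMSO = 0%, 10 uM staurosporine = 100%. Hill-fit AC50 from qHTS conc-response.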

[19] = Cellular Toxicity (caspase-3) Mesangial (AID 660);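 further: combined caspase 3 and 7 activity read by Caspase-Glo luminescence; cells exposed to compound for 16 h before the caspase read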
Method in brief: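 AC50 values come from Hill-equation fits of caspase 3/7 activation, measured as Caspase-Glo luminescence in human glomerular mesangial cells exposed to compound for 16 h at 37 °C; 100% set by 100 uM tamoxifen.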

[20] = Cellular Toxicity (caspase-3) SK-N-SH (AID 661);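 further: 0% = DMSO basal and 100% = 10 µM staurosporine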
Method in brief: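 Apoptosis readout in SK-N-SH neuroblastoma: Caspase-Glo 3/7 luminescence following 16 hr treatment in complete culture medium. Normalization used DMSO and 10 uM staurosporine controls.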

[21] = Cellular Toxicity (caspase-3) H-4-II-E (AID 663);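 further: cells exposed to compound for 16 hr before readout; 0% = DMSO basal and 100% = 100 µM tamoxifen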
Method in brief: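 H-4-II-E rat hepatoma, 1500 cells/well, 5 hr settle at 37 °C; compound 16 hr, 37 °C, complete medium; Caspase-Glo 3/7, 20 min RT; luminescence. DMSO = 0%, 100 uM tamoxifen = 100%; Hill-equation AC50.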

[22] = Cellular Toxicity (caspase-3) Hek293 (AID 664);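 further: cells exposed to compound for 16 h at 37 °C before readout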
Method in brief: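 Apoptosis readout: Caspase-Glo 3/7 signal in human HEK293 cells following 16-hour compound incubation. Responses scaled between DMSO baseline and 100 uM tamoxifen.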

[23] = Cellular Toxicity (caspase-3) NIH 3T3 (AID 666);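 further: caspase signal read after 16 h compound exposure; 0% = DMSO basal and 100% = 100 µM tamoxifen stimulation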
Method in brief: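 Activity: caspase-3/7 induction, NIH 3T3 cells, 16 hr treatment at 37°C, luminescent Caspase-Glo detection; AC50 via Hill equation.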

CCCCOC(=O)c1ccccc1C(=O)OCCCC
inactive: Potency [1] > 92 µM | Potency [2] > 92 µM | Potency [3] > 92 µM | Potency [4] > 92 µM | Potency [5] > 92 µM | Potency [6] > 92 µM | activity change, negative = cytotoxicity [7] -7.34% | activity change, negative = cytotoxicity [8] -3.85% | Potency [9] | Potency [10] | Potency [11] | activity change, negative = cytotoxicity [12] 1.09% [at 91.7 µM] | outcome [13] | outcome [14] | outcome [15] | outcome [16] | outcome [17] | outcome [18] | outcome [19] | outcome [20] | outcome [21] | outcome [22] | outcome [23]
